Test results reported in PubChem BioAssay AID1508600 (Functional Genomics Laboratory (NCATS/FGL), 2020).
Hit rate of the full screen: of about 53,000 sequences, about 3,700 (7%) were called active.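 The calls were made as follows: active = gene knockdowns whose robust z-score for IL-1 alpha signal is at least 2 or at most -2, so actives lie on both sides; inactive = the rest.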 The full list was thinned out, with actives kept by preference.

Experiment: Components of the Cytosolic LPS Sensing Pathway: Gene Identification via Genome-wide siRNA Screen
Settings: RAW264.7 macrophages, IL-1a HTRF, actives lie on both sides, screened at 100 nM (by protocol), cells primed 5 h with Pam3CSK4 first
Description: Non-canonical inflammasome activation by cytosolic LPS is a critical component of the host response to Gram-negative bacterial infection, however we lack a comprehensive understanding of the cellular processes that control this pathway. Here we describe a genome-wide siRNA screen to identify genes regulating the mouse macrophage IL-1 alpha response to cytosolic LPS.
RAW264.7 cells were maintained in complete DMEM media, comprising DMEM with 4.5 g/L glucose, 10% FBS (Gemini Bio-Products, West Sacramento, CA), 2 mM Glutamine (Lonza) and 20 mM HEPES (Lonza), hereafter complete DMEM.
The RNAi screen was conducted in 384-well format using the Ambion Silencer Mouse Genome siRNA Library (#4391425), which consists of three unique, nonoverlapping, nonpooled siRNAs for each of 17,000 gene targets. siRNA reagents ([…]) were stamped into 384-well white flat-bottom microplates (Corning, 3570) using a Velocity11 VPrep liquid handling system (Agilent) integrated into a BioCel robotic platform (Agilent) in columns 1-22, leaving columns 23-24 empty for negative (Ambion, Negative control #1) and positive (mouse Casp4) controls, respectively. The median value of each plate's negative control column was used to normalize sample wells, and the positive control was used to assess transfection efficiency and assay performance.
Lipofectamine RNAiMAX Transfection Reagent ([…]; Invitrogen) was added in […] serum-free, antibiotic-free media to plate wells using a Thermo Scientific Matrix WellMate and Microplate Stacker. Plates were incubated for 45 min at room temperature to allow for the sufficient formation of siRNA-lipid complexes. Cells were seeded at a density of 1x10^4 cells per well in 20 microL media containing 20% (vol/vol) FBS without antibiotics. The final concentration of siRNA in each well was 100 nM. Cells were cultured for 48h at 37 degrees C in 5% CO2 before addition of […] of TLR ligand Pam3CSK4 for 5 hours. The medium was then removed, replaced with […] growth media and cell were transfected with […] of LipidA and TransIT-TKO (Mirus) for 24 hour. At the end of the LipidA treatment, […] of supernatant was transferred to a 384 Greiner Bio-one non-binding low volume plate and […] of IL-1a HTRF reagent (Cisbio, 62MIL1APEH) was added and incubated at room temperature overnight. The plates were read on an EnVision plate reader (PerkinElmer). Cell viability was measured by adding 20ul Cell Titer Glo to the original plate and running a luminescence read on the EnVision. The quantified IL-1a signal for each siRNA gene-targeted well was divided by the median of the negative control wells and multiplied by 100 to achieve a negative control normalized value for each well/siRNA. This normalized value was then used to generate a robust z-score by first taking the log of each value and then by subtracting the median and dividing by the […].

z-score, inactive:
GCUUUCAUUAAGUCAGAUCTT against Flvcr2 1.16
CCAAGGUAUGAAGAUAUUUTT against Rfpl4 0.575
CGACACCUAAGUUCAGCACTT against Mief2 -1.91
GCGGGUUAACUUGUUUGGUTT against Zcwpw1 0.525
CCUGGGCCUUAACAAGAAGTT against Upf1 -1.32
CCUAAGAGAUAAGAGCACCTT against Ppa2 0.381
GAAGACUUCAAUCAACCAGTT against Trim6 -0.396
GAUCAUCGGCAUUUUGAACTT against Il4 -0.527
CGCUCCAUUGCUCAGUAUUTT against Vtn 1.63
GGCUUUCAAGACACUUCUUTT against Ccl6 -1.6
CCUGACAGCACUUUGUGGATT against Arhgef4 0.481
CCCAGAAUUGAACUAAAAATT against Mrpl32 -0.488
CGACUGGAUACCAAAUUACTT against Mtrex -1.21
GGUCAGAUUCCUGAAAUUATT against Vbp1 -0.807
GCACAAAUUUGGUAGUGUUTT against Nup50 -1.53
GCUCACAUGUUUUAGGUGATT against Poc5 0.756
GGUUAGCUUCUUAAAACCATT against Adcy10 -0.605
GGCAGCAGUUAAUUUACUUTT against Mmp21 -1.71
GGACAGAUACGUUAUCAAGTT against Il3 1.31
GGCAGUUCUUAAGUAAUCATT against Fem1al 0.924
GGACAAAACCAUCUCCUUCTT against Olfr17 0.324
GGAGUUGAUUGAGGUAAAGTT against Mettl3 -1.83
GGCUGUCAAGAAGCACAUCTT against Inhba 1.08
GGUCCAGACAUUUGGAUACTT against Cav2 0.428
GCAAUAGAAUCACAUAGGATT against Glyctk 1.35
GGCUACCAAGGCAGUUUCCTT against Glis1 -1.35
GUUUUUGCUAUGGCUCGUATT against H3c1 0.92
CCUUGAUCUACAUAGAACCTT against Olfr177 0.338
GGAGAACAUUCAGGUGACATT against Pdgfd -0.625
CCCGGAGUGGUCAGAAGUATT against Mapkapk2 -0.376
GGAAUCUUUAUCCACAUUCTT against Chst15 0.943
GGUUCAAGGGCCAGAUCCUTT against Rpl32 0.887
GCUUUAAAUAGAGACUAUCTT against Sox30 1.15
GCUCACUCUUUCCAACUAUTT against Ubox5 0.465
CCUAUGUCAUCAUUGGAGUTT against Tmem45a2 -0.613
GGUCAGAAUCUUUGUUCCUTT against Ndufs4 -0.912
GGUCGUAUGGUGCUCAAGATT against Pira1 -1.76
GGACUAAGCAAUCUCUUUUTT against Gspt2 0.81
GGCUACUCGGCCCUCUGUUTT against 4930404N11Rik -1.67
GGAAAUCACAUUGUCCUGCTT against 3010003L21Rik 1.13
GGUGAAUGGCAUGACCAUATT against Asb9 0.49
GGUGGUCCUGGAUCUUUAUTT against Spon2 -0.986
GCUGGUGAACCAAAAACUCTT against Ccdc3 -0.366
GCCACGUGAUAGUAAUAAATT against Psmd12 0.0999
GCCAAACUUACGUUUUUGATT against Trak2 0.81
GGUUGUUUAUACCUGUGAUTT against Cfh -0.292
GGAUCUUAGUAAUAUUGGUTT against Ash2l -0.72
CCUCCUUACAAGUUGAAGCTT against Tmem59l -0.142
GGGCUUAUGGAGUUGUAAATT against Avpi1 -0.633
CCAAUGCUUGUGAUAAGCCTT against Krt33a -0.105
GGGAUCCCUUCUGGAAAAGTT against Dmrtc2 0.581
GGGAUUCUCCAAAAGGAAGTT against Arhgap6 0.856
CCGGACCUCUGCGCAAUUUTT against Npb 0.289
GGUCAAGAGGAGGGUACCUTT against Foxred2 0.313
GGUCUUCUAAGAAAUUUUGTT against Fmnl2 0.407

z-score, active:
GGUAUUCUUCCUCCAUGGGTT against Olfr638 -3.22
GGACUCAACUGCACUGUUGTT against Izumo4 -2.37
GGGCAUUGGUGACUUUGAATT against Hrob -2.11
GGACAAUUAACGAUCCCACTT against Pdxp -2.58
GGUACAAAAUGGCUUGUUGTT against Tmem215 2.53
GGGCCAGACUCCAUACUAUTT against Arid1a 3.71
CCACAGUAUCAUGUAACUATT against Il1a -2.23
CGGUUUAACAGCAAGGGUATT against Sec61a1 -2.75
GGAAUUAAAUGAACCCAGATT against Arhgap8 2.48
GGAGAUCCUGGAAGACUUCTT against Ocstamp 2.18
GGCCUUUAUUCAGAUGUCATT against Zscan12 -2.79
GGAUAAGAAACACAAGAAGTT against Srrm1 2.04
GGCUAUAGGUUUCUGGGAATT against Fzd6 4.94
